Test results taken from PubChem BioAssay (NCATS).
Records with an inconclusive call do not appear. A number with no mark means an inactive call. The source made the active and inactive calls. Calls come from the whole dose curve; as a rule, active = well fitted cell-killing curve with a large enough effect; inconclusive = small, poorly fitted or top-dose-only effect; inactive = no such curve, though single readings can be large or run the other way.

Test: qHTS of pediatric cancer cell lines to identify multiple opportunities for drug repurposing: Primary screen for SJ-GBM2 cells (AID 1347091)
Conditions: SJ-GBM2 viability, CellTiter-Glo luminescence, 48 h; series mostly up to 46 µM; activity change, negative = cytotoxic: at the top concentration
Text: Drug repurposing or repositioning has been offered as a strategy for drug development in oncology programs. This approach has special potential for childhood cancers and other rare or orphan diseases, where the expected return on new drug development has been a disincentive to pharmaceuticals.
In this project we exploit the poly-pharmacology of drugs to discover new indications via phenotypic screening of a panel of 19 well-characterized cell lines derived from solid tumors seen in children and adolescents. The goal is to identify approved drugs with previously unrecognized anticancer properties that has the potential to reveal new mechanisms and biological processes involved in carcinogenesis or drug resistance. We employed a titration-based paradigm (quantitative high-throughput screening or qHTS), where all compounds were tested at multiple concentrations for their effect on cell viability. Concentration-response curves (CRCs) were derived directly from the primary screen, and both potency and efficacy values were used to identify compounds with robust bioactivity profiles. We screened the NIH Chemical Genomics Center (NCGC) Pharmaceutical Collection (NPC) and Mechanism Interrogation Plate (MIPE) small molecule collections of approved and investigational compounds against these cell lines; and measured metabolically active cells after 48 hours of compound treatment as a proxy for cell viability.
Assay Submitter: Nathalia J. Martinez, National Center for Advancing Translational Sciences, National Institutes of Health, Rockville, MD, USA; email: natalia.martinez@nih.gov
[1] Shen, M et al. Quantitative high-throughput phenotypic screening of pediatric cancer cell lines identifies multiple opportunities for drug repurposing. Oncotarget 2017 Dec 19;9(4):4758-4772. PMID 29435139.
The cells were obtained from University of North Carolina (UNC), Pediatric Preclinical Testing Program (PPT), and Coriell Institute (CI).
qHTS cell viability assay:
Cells were assayed in growth media at a density of 500-1,000 cells/well. Five microliters of cells were dispensed into 1,536-well, white, solid-bottom, TC-treated plates (Greiner Bio One) using a multidrop dispenser and incubated at 37 degrees C, 5% CO2, under a humidified atmosphere for 5 hours. Twenty-three nanoliters of compounds and controls (neutral control DMSO or positive control bortezomib at final concentration of 2.3 µM) were subsequently transferred by Kalypsys pintool. For primary screens, the MIPE collection was tested at 11-point dilutions (final concentrations range from 0.78 nM to 46 µM) and the NPC collection at 8-point dilutions (final concentrations range from 0.59 nM to 46 µM). Compounds tested in follow-up screens were assayed at 11-point dilutions. Cells were incubated for 48 hours, followed by addition of 3 uL of CellTiter-Glo (Promega). After a 15 min incubation at room temperature, samples were analyzed for luminescence intensity using a ViewLux High-throughput CCD imager equipped with clear filters.
Potency is the fitted concentration of half-maximal effect.

| SMILES | Potency | activity change, negative = cytotoxic |
| --- | --- | --- |
| O=C(Nc1ccc(Oc2ccc(Cl)cc2)c(Cl)c1)c1cc(I)cc(I)c1O | 15 µM (active) |  |
| Oc1c(I)cc(I)c2cccnc12 | 13.3 µM (active) |  |
| CCN1CCC[C@H]1CNC(=O)c1c(OC)ccc(Br)c1OC |  | -0.984% |
| CC[N+](CC)(CCNC(=O)C(=O)NCC[N+](CC)(CC)Cc1ccccc1Cl)Cc1ccccc1Cl |  | 11.8% |
| OC(CCN1CCCCC1)(c1ccccc1)c1ccccc1 |  | 3.29% |
| CN1CCC[C@@H]1c1cccnc1 |  | -2.02% |
| Cc1cccc(C)c1NC(=O)CN1CCN(CCCC(c2ccc(F)cc2)c2ccc(F)cc2)CC1 | 21.1 µM (active) |  |
| CCN(CC)CCNC(=O)COc1ccc(Cl)cc1 |  | 12.6% |
| CCCCN1CCCC1C(=O)Nc1c(C)cc(C)cc1C (stereo not given) |  | 4.14% |
| CC(C)(C)NC(=O)[C@@H]1CN(Cc2cccnc2)CCN1C[C@@H](O)C[C@@H](Cc1ccccc1)C(=O)N[C@H]1c2ccccc2C[C@H]1O |  | 16.7% |
| Cc1cccn2c(=O)c(-c3nnn[nH]3)cnc12 |  | 10.9% [at 16.1 µM] |
| Cc1ccccc1C(=O)Nc1ccc(C(=O)N2CCCC(N(C)C)c3ccccc32)cc1 (stereo not given) | 9.44 µM (active) |  |
| CCCC(=O)O[C@]1(C(=O)CO)CC[C@H]2[C@@H]3CCC4=CC(=O)CC[C@]4(C)[C@H]3[C@@H](O)C[C@@]21C |  | -4.54% |
| COc1cc2c(cc1OC)[C@@H]1CC(=O)[C@@H](CC(C)C)CN1CC2 |  | 26.4% |
| CCOC(=O)/C=C(C)/C=C/C=C(C)/C=C/c1c(C)cc(OC)c(C)c1C |  | -8.74% |
| NC(=O)c1cc[n+](CC2=C(C(=O)[O-])N3C(=O)[C@@H](NC(=O)Cc4cccs4)[C@H]3SC2)cc1 |  | 9.76% |
| C[C@H](O)C(=O)Nc1c(I)c(C(=O)NC(CO)CO)c(I)c(C(=O)NC(CO)CO)c1I |  | 7.5% |
| CC[C@@H](CO)NCCN[C@@H](CC)CO |  | 10.1% |
| CCN1CCCC1=O |  | 8.94% |
| Oc1ccc(O)cc1 |  | 9.98% |

| SMILES | Potency | activity change, negative = cytotoxic |
| --- | --- | --- |
| CCN1CCN(c2cc3c(cc2F)c(=O)c(C(=O)O)cn3C2CC2)CC1 |  | 107% |
| COc1cc2c(cc1OC)C(=O)C(CC1CCN(Cc3ccccc3)CC1)C2 (stereo not given) |  | -4.81% |
| CC1=C(C(=O)O)N2C(=O)[C@@H](NC(=O)[C@H](N)c3ccc(O)cc3)[C@H]2SC1 |  | 24.5% |
| Cc1ccc(C(=O)C(C)CN2CCCCC2)cc1 (stereo not given) |  | 0.462% |
| COc1cc2c(cc1OC)C(C(C(=O)N(CCc1ccc(OC)c(OC)c1OC)CCc1ccc(OC)c(OC)c1OC)c1ccccc1)=NCC2 (stereo not given) |  | -18.1% |
| Cc1cc2c(cc1CC(=O)c1sccc1S(=O)(=O)Nc1onc(C)c1Cl)OCO2 |  | 22.4% |
| CCN(CC)C(=O)/C(C#N)=C/c1cc(O)c(O)c([N+](=O)[O-])c1 |  | 48.5% |
| CCCOC(C(=O)OC1CCN(C)CC1)(c1ccccc1)c1ccccc1 |  | -2.7% |
| CC(C)(C)CC(C)(C)c1ccc(O)c(Cc2ccc(Cl)cc2Cl)c1 | 21.1 µM (active) |  |
| CC(C)(Oc1ccc(Cl)cc1)C(=O)O |  | 11.4% |
| C[C@]12C=CC(=O)C=C1CC[C@@H]1[C@@H]2[C@@H](O)C[C@@]2(C)[C@H]1CC[C@]2(O)C(=O)CO |  | -4.39% |
| CCOc1ccc(Cc2nccc3cc(OCC)c(OCC)cc23)cc1OCC |  | -15.2% |
| O=C(OCC(O)CO)c1ccccc1Nc1ccnc2cc(Cl)ccc12 (stereo not given) |  | 14.6% |
| NCCc1ccn[nH]1 |  | 2.26% |
| OCc1ccccc1O |  | 29.4% |
| NC(CO)(CO)CO |  | 22.8% |
| CN(C)CC/C=C1/c2ccccc2COc2ccc(CC(=O)O)cc21 |  | 11.2% |
| C[C@@H]1C[C@H]2[C@@H]3CCC4=CC(=O)C=C[C@]4(C)[C@@]3(F)[C@@H](O)C[C@]2(C)[C@H]1C(=O)CO |  | -9.14% |
| C#C[C@]1(OC(C)=O)CC[C@H]2[C@@H]3CCC4=C[C@@H](OC(C)=O)CC[C@@H]4[C@H]3CC[C@@]21C |  | -1.83% |
| Cc1c(N(C)CS(=O)(=O)O)c(=O)n(-c2ccccc2)n1C |  | 19.1% |
